Test results: PubChem BioAssay (Tox21)
Values joined by “and” are separate entries in the source; they are usually repeats but may differ in a detail not shown here. Identical values can stand only once. Results filed as inconclusive are left out. A structure can be active in one record and inactive in another. Active and inactive are the calls of the source. Calls come from the whole dose curve; as a rule, active = well fitted curve in the direction sought with a large enough effect in the repeat runs; inconclusive = weak or mixed curves; inactive = no such curve, though single readings can be large; an effect the other way counts as inactive or inconclusive.

Columns and labels:
[1] = A CellTox Green Cytotoxicity Assay to monitor cytotoxicity in HEK293 cells - 40 hour (AID 1224871); settings: CellTox Green fluorescence; series mostly up to 76.8 µM; note: nearly all actives have a fitted effect of over 45% in size; note: potency is the fitted concentration of half-maximal effect
Outline: (§1)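 Tox21 screen in HEK293: membrane-impermeant cyanine dye fluoresces on binding dead-cell DNA; compound pinned 5 h post-seeding, plates held at 37 C, signal read repeatedly through 40 h.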

[2] = qHTS RealTime-Glo MT Cell Viability Assay in HEK293 cells - 16 hour (AID 1224872); settings: RealTime-Glo luminescence; series mostly up to 76.8 µM; note: nearly all actives have a fitted effect of over 50% in size; note: potency is the fitted concentration of half-maximal effect; for activity change, negative = cytotoxicity: top concentration of the series differs between compounds; % is set by controls: 0 for no effect and ±100 for the full control effect
Outline: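 Homogeneous bioluminescent viability format in HEK293 cells (600 cells/well). Following 5 h at 37 C/5% CO2, 23 nL compound was pintooled; the signal was measured repeatedly during 40 h incubation.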

[3] = qHTS RealTime-Glo MT Cell Viability Assay in HEK293 cells - 40 hour (AID 1224874); settings: RealTime-Glo luminescence; max response: stronger effect = lower value; note: potency is the fitted concentration of half-maximal effect; nearly all actives have a fitted effect of over 50% in size
Outline: (§2)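 HEK293 + NanoLuc + prosubstrate, 600 cells/well; 5 h, 37 C/5% CO2; compound 23 nL in DMSO by pintool; 37 C; luminescence read at 0, 8, 16, 24, 32 and 40 h time points.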

[4] = A CellTox Green Cytotoxicity Assay to monitor cytotoxicity in HEK293 cells - 24 hour (AID 1224875); settings: CellTox Green fluorescence; series mostly up to 76.8 µM; note: nearly all actives have a fitted effect of over 45% in size; note: potency is the fitted concentration of half-maximal effect; for activity change: % is set by controls: 0 for no effect and ±100 for the full control effect
Outline: as §1

[5] = A CellTox Green Cytotoxicity Assay to monitor cytotoxicity in HepG2 cells - 16 hour (AID 1224876); settings: CellTox Green fluorescence; series mostly up to 76.8 µM; note: nearly all actives have a fitted effect of over 45% in size; note: potency is the fitted concentration of half-maximal effect
Outline: (§3)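 Measurements at 0, 8, 16, 24, 32 and 40 h of treatment captured CellTox Green fluorescence in HepG2 cells that had been co-plated with reagent and preincubated 5 h at 37 C/5% CO2.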

[6] = qHTS RealTime-Glo MT Cell Viability Assay in HepG2 cells - 32 hour (AID 1224877); settings: RealTime-Glo luminescence; series mostly up to 76.8 µM; note: nearly all actives have a fitted effect of over 55% in size; note: potency is the fitted concentration of half-maximal effect
Outline: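 Cell number in HepG2 cultures estimated from NanoLuc luminescence generated by metabolic reduction of a prosubstrate by living cells. The homogeneous, nonlytic format allowed repeated reads at 0, 8, 16, 24, 32 and 40 h of compound exposure.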

[7] = A CellTox Green Cytotoxicity Assay to monitor cytotoxicity in HepG2 cells - 24 hour (AID 1224878); settings: CellTox Green fluorescence; series mostly up to 76.8 µM; note: nearly all actives have a fitted effect of over 45% in size; note: potency is the fitted concentration of half-maximal effect; for Cytotoxicity: % is set by controls: 0 for no effect and ±100 for the full control effect
Outline: as §3

[8] = A CellTox Green Cytotoxicity Assay to monitor cytotoxicity in HepG2 cells - 40 hour (AID 1224879); settings: CellTox Green fluorescence; series mostly up to 76.8 µM; note: nearly all actives have a fitted effect of over 40% in size; note: potency is the fitted concentration of half-maximal effect
Outline: as §3

[9] = qHTS RealTime-Glo MT Cell Viability Assay in HEK293 cells - 0 hour (AID 1224880); settings: RealTime-Glo luminescence; series mostly up to 76.8 µM
Outline: as §2

[10] = qHTS RealTime-Glo MT Cell Viability Assay in HepG2 cells - 8 hour (AID 1224873); settings: RealTime-Glo luminescence; series mostly up to 76.8 µM; note: nearly all actives have a fitted effect of over 55% in size; note: potency is the fitted concentration of half-maximal effect
Outline: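 Real-time viability: cells seeded at 600 per well together with NanoLuc and cell-permeant prosubstrate, compounds added after 5 h incubation. Luminescence tracked at 0, 8, 16, 24, 32 and 40 h of exposure.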

[O-][n+]1ccccc1SSc1cccc[n+]1[O-]
active: Potency [1] 1.31 µM | Potency [2] 1.31 µM | Potency [3] 1.17 µM | Potency [4] 4.65 µM | Potency [5] 9.28 µM | Potency [6] 0.165 µM | Potency [7] 1.47 µM | Potency [8] 0.329 µM
inactive: activity change, negative = cytotoxicity [9] -7.04% [at 15.8 µM]

CCCCN1C(=O)[C@@H]([C@H](O)C2CCCCC2)NC(=O)C12CCN(Cc1ccc(Oc3ccc(C(=O)O)cc3)cc1)CC2
inactive: Potency [1] | Potency [2] | Potency [10] | Potency [4] | Potency [5] | Potency [6] | Potency [7] | Potency [8] | Potency [9]

CCN(CC)CCCC(C)Nc1c2ccc(Cl)cc2nc2ccc(OC)cc12 (stereo not drawn)
active: Potency [1] 6.01 µM | Potency [2] 4.25 µM | Potency [3] 3.01 µM | Potency [4] 10.7 µM | Potency [5] 16.9 µM | Potency [6] 6.01 µM | Potency [7] 9.52 µM | Potency [8] 6.01 µM
inactive: Potency [9]

CCCN(CCC)c1c([N+](=O)[O-])cc(C(F)(F)F)c(N)c1[N+](=O)[O-]
inactive: Potency [9]
active: Potency [1] 54.8 µM | Potency [2] 12.3 µM | Potency [10] 48.9 µM | Potency [3] 19.4 µM | Potency [4] 54.8 µM | Potency [6] 48.9 µM | Potency [8] 54.8 µM

COc1c(C)c2c(c(O)c1C/C=C(\C)CCC(=O)O)C(=O)OC2
inactive: Potency [1] | Potency [2] | Potency [10] | Potency [4] | Potency [6] | Potency [7] | Potency [8] | Potency [9]

CCCCCCCCCOC(=O)c1ccc(O)cc1
active: Potency [1] 38.3 µM | Potency [2] 43 µM | Potency [3] 38.3 µM | Potency [4] 38.3 µM | Potency [5] 48.3 µM | Potency [7] 48.3 µM | Potency [8] 48.3 µM
inactive: Potency [6]

Nc1ccccc1O
inactive: Potency [1] | Potency [2] | Potency [10] | Potency [4] | Potency [5] | Potency [6] | Potency [7] | Potency [8] | Potency [9]

CC(C)CCCCCCCCCCCCCCC(=O)O
inactive: Potency [1] | Potency [2] | Potency [10] | Potency [4] | Potency [6] | Potency [7] | Potency [8] | Potency [9]

CCCCC(CC)COC(=O)c1ccccc1C(=O)O (stereo not drawn)
inactive: Potency [1] | Potency [2] | Potency [10] | Potency [4] | Potency [5] | Potency [6] | Potency [7] | Potency [8] | Potency [9]

Oc1ccc2cc(SSc3ccc4cc(O)ccc4c3)ccc2c1
inactive and 21.9 µM (active): Potency [8]
active: Potency [1] 49 µM and 24.5 µM | Potency [2] 49 µM | Potency [3] 55 µM
inactive: Potency [10] | Potency [5] | Potency [6] | Potency [7] | Potency [9]

CCOC(=O)O[C@]1(C(=O)OCCl)CC[C@H]2[C@@H]3CCC4=CC(=O)C=C[C@]4(C)[C@H]3[C@@H](O)C[C@@]21C
inactive: Potency [1] | Potency [2] | Potency [10] | Potency [4] | Potency [5] | Potency [6] | Potency [7] | Potency [8]

O=C1c2ccccc2Cc2ccccc21
inactive: Potency [1] | Potency [2] | Potency [10] | Potency [4] | Potency [5] | Potency [6] | Potency [7] | Potency [8] | Potency [9]
